Measurements from PubChem BioAssay (Tox21).
Records with an inconclusive call do not appear. Where a call stands in place of a potency, no number is given. Calls of active or inactive are those of the source. The call rests on the fitted dose curve; in most records, active means well fitted inhibition curve with a large enough effect in the signal ratio in the repeat runs (not every such curve was filed as active); inconclusive means weak or mixed curves; inactive means flat fitted curve, though single readings scatter; the % refers to the signal ratio.

Biological target: Progesterone receptor (Homo sapiens) (UniProt P06401)
Test: qHTS assay to identify small molecule antagonists of the progesterone receptor (PR) signaling pathway (AID 1346795)
Details: PR-UAS-bla HEK293T, beta-lactamase FRET ratio, 16 h; series mostly up to 92.4 µM
Excerpt: National Center for Advancing Translational Sciences [NCATS]
NIH Chemical Genomics Center [NCGC]
U.S. Environmental Protection Agency [EPA]
National Institutes of Environmental Health Sciences [NIEHS]
National Toxicology Program [NTP]
U.S. Food and Drug Administration [FDA]
Progesterone receptor (PR), a nuclear hormone receptor, plays an important role in development, metabolic homeostasis and reproduction. […] Endocrine disrupting chemicals (EDCs) and their interactions with steroid hormone receptors like PR causes disruption of normal endocrine function. To identify the compounds that inhibit PR signaling, a PR-UAS-bla GripTite cell line i.e. PR-UAS-bla HEK293T (Invitrogen, Carlsbad, CA, USA) containing a beta-lactamase reporter gene under the control of an Upstream Activator Sequence (UAS) was used to screen Tox21 10K compound library.
Tox21 Assay Protocol Summary:
PR-UAS-bla HEK293T cells were dispensed at 3,000 cells/4 uL of assay medium containing 2% charcoal stripped FBS per well into black wall/clear-bottom 1536-well plates using a Multidrop Combi (ThermoFisher Scientific, Waltham, MA) dispenser. After the assay plates were incubated at a 37C and 5% CO2 for 6 hr, 23 nL of compounds dissolved in DMSO, positive controls or DMSO only was transferred to the assay plate by a Pintool station (Kalypsys, San Diego, CA), followed by addition of 1 uL (1nM as final concentration) of Promegestone (R5020) in assay medium using a BioRAPTR FRD (Flying Reagent Dispenser, Aurora Discovery, San Diego, CA). The plates were incubated at 37C and 5% CO2 for 16 hr. Then 1 uL of LiveBLAzer B/G FRET substrate was added using a FRD. After the plates were incubated at room temperature for 2 hours, fluorescence intensity was measured by an Envision plate reader (PerkinElmer, Shelton, CT).
Potency means the concentration at half of the fitted maximal effect.

Sequence of Progesterone receptor (Homo sapiens) (P06401 whole entry, looked up): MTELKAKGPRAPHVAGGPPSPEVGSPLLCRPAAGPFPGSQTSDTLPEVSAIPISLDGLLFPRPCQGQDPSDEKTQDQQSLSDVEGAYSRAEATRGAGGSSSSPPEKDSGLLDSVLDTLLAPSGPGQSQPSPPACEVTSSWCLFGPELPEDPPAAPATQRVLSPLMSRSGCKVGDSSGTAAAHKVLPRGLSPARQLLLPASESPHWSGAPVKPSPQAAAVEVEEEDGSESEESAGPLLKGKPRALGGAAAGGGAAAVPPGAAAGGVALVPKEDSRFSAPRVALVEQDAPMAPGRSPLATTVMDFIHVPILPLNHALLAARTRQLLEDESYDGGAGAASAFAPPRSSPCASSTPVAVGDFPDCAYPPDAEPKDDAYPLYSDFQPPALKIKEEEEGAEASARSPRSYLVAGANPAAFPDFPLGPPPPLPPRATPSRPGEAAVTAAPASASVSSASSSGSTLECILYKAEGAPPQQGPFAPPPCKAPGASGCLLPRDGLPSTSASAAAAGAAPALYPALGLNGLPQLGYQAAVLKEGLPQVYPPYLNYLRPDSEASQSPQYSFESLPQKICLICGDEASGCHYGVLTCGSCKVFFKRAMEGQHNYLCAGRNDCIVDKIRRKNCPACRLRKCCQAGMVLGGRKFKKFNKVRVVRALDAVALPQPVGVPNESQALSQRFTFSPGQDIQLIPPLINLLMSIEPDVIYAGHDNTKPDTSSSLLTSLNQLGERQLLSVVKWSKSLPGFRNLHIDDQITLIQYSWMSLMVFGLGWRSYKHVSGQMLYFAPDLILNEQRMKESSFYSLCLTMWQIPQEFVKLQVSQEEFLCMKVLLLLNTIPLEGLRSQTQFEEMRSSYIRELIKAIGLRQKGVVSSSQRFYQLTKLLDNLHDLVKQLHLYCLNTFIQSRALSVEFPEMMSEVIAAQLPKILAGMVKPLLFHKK

Row | SMILES | Potency | activity change, negative = inhibition
1 | CCOC(=O)C1=NN(c2ccccc2)C(=O)C1 | inactive | –
2 | CCCCCCCCCO | inactive | –
3 | CC[C@@H]1C[C@H](N(Cc2cc(C(F)(F)F)cc(C(F)(F)F)c2)C(C)=O)c2cc(C(F)(F)F)ccc2N1C(=O)OC(C)C | inactive | –
4 | O=C1CCCCCO1 | inactive | –
5 | Nc1cnn([C@@H]2O[C@H](CO)[C@@H](O)[C@H]2O)c(=O)n1 | 19.4 µM (active) | –
6 | CCOC(=O)CC(C)C | inactive | –
7 | O=C(/C=C/c1ccc(O)c(O)c1)O[C@@H]1C[C@](O)(C(=O)O)C[C@@H](O)[C@H]1O | inactive | –
8 | CC1(C)CCC(C)(C)c2cc(NC(=O)c3ccc(C(=O)O)cc3)ccc21 | 16.8 µM (active) | –
9 | O=C1c2cccc(O)c2C(=O)c2c(O)cc(CO)cc21 | inactive | –
10 | CNS(=O)(=O)Cc1ccc2[nH]cc(CCN(C)C)c2c1 | inactive | –
11 | Oc1ccc(Sc2ccc(O)cc2)cc1 | 18.1 µM (active) | –
12 | Cc1c(Cn2ccnc2)c2ccccc2n1CCC(=O)O | inactive | –
13 | c1ccc(CNCc2ccccc2)cc1 | inactive | –
14 | COc1ccc([C@@H]2Sc3ccccc3N(CCN(C)C)C(=O)[C@@H]2OC(C)=O)cc1 | inactive | –
15 | O=C(c1ccc(O)cc1)c1ccc(O)cc1 | 48.6 µM (active) | –
16 | Cn1sccc1=O | inactive | –
17 | CC(O)C1CCCCC1 (stereo not given) | inactive | –
18 | C=C(C)C(=O)OCCOc1ccccc1 | inactive | –
19 | S=C(S)NCCNC(=S)S | inactive | –
20 | CC/C(=C\C(=N/O)C(N)=O)C(C)[N+](=O)[O-] (stereo not given) | inactive | –

Row | SMILES | Potency | activity change, negative = inhibition
21 | CCOc1ccc(NC(=O)CC(C)=O)cc1 | inactive | –
22 | CC(C(=O)O)c1ccc(C(=O)c2ccccc2)s1 (stereo not given) | inactive | –
23 | CCOc1cc(OCC)c(C(=O)CCC(=O)O)cc1OCC | inactive | –
24 | O=C(NS(=O)(=O)/C=C/c1cccs1)c1ccc(F)cc1Br | inactive | –
25 | Cc1ncsc1CCO | inactive | –
26 | C=CCCCCCC | inactive | –
27 | C=CC(C)(CCC=C(C)C)OC(=O)c1ccccc1 (stereo not given) | inactive | –
28 | O=S1(=O)c2cccc3cccc(c23)N1CCCN1CCN(c2ccc(F)cc2)CC1 | 18.8 µM (active) | –
29 | CCN(CCO)CCCC(C)Nc1ccnc2cc(Cl)ccc12 (stereo not given) | – | 1.96% [at 8.39 µM] (inactive)
30 | CCN(CC)CCc1nc(-c2ccccc2)no1 | inactive | –
31 | C=CC[N+]1([C@H]2C[C@H]3[C@@H]4CC[C@H]5C[C@H](OC(C)=O)[C@@H](N6CCCCC6)C[C@]5(C)[C@H]4CC[C@]3(C)[C@H]2OC(=O)CC)CCCCC1 | inactive | –
32 | CN1CCC[C@@H]1c1cccnc1 | inactive | –
33 | O=C(Cl)c1c(Cl)cccc1Cl | inactive | –
34 | CN(C)CC/C=C1\c2ccccc2COc2ccccc21 | inactive | –
35 | Cc1cc(NC(=O)C(=O)O)cc(C)c1Oc1ccc(O)c2c1CCC2 | inactive | –
36 | CCCCCOC(=O)c1ccc(O)cc1 | 27.6 µM (active) | –
37 | CC(=O)/C=C/C1C(C)=CCCC1(C)C (stereo not given) | inactive | –
38 | CCN1CCC[C@H]1CNC(=O)c1c(OC)ccc(Br)c1OC | inactive | –
39 | O=C(O)c1cn(C2CC2)c2cc(Cl)c(F)cc2c1=O | inactive | –
40 | OCCC1CCCCN1 (stereo not given) | inactive | –
